PubChem BioAssay AID1508602 (The Scripps Research Institute Molecular Screening Center, 2020)
The whole screen tested about 650,000 compounds, of which about 6,800 (1%) were called active. The list comes from a sample in which actives are over-represented; it also holds similar structures and randomly drawn compounds. A number with no mark means an inactive call. Rule as the data show it: active = activation above about 4.9%; inactive = the rest.

target: G-protein coupled receptor 151 (Homo sapiens) (UniProt Q8TDV0); assay: activators of human GPR151, primary screen, cell-based, PathHunter beta-arrestin, luminescence (AID 1508602); details: PathHunter beta-arrestin GPR151 cells, at 11.2 µM, hits give high values;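 also: 0% = median of compound wells and 100% = cells with positive control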
Sequence (Q8TDV0 whole entry, looked up): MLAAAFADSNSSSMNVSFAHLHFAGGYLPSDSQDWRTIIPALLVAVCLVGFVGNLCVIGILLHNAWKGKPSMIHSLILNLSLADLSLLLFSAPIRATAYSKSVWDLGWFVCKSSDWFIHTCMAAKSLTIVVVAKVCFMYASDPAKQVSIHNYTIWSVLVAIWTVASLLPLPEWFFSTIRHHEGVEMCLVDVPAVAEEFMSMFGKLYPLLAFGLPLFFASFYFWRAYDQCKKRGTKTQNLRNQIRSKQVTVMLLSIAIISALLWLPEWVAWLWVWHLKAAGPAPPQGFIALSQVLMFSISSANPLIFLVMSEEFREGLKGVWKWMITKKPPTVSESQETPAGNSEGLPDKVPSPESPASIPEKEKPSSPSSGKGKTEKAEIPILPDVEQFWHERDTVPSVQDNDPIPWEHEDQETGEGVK

In order of falling activation:
1. C#CCN1C(=O)C(O)(CC(=O)c2ccc(Br)cc2)c2ccccc21 (centres undefined)  4.05%
2. CCOC(=O)CNC(=O)/C(=C\c1ccc2c(c1)OCO2)NC(=O)c1ccccc1OC  2.88%
3. COc1ccc(C2Nc3ccccc3C(=O)N2c2ccc(C)cc2)cc1COc1ccc(Cl)cc1 (centres undefined)  2.56%
4. O=C(CSc1nnnn1-c1ccc2c(c1)OCCO2)NNC(=O)c1ccco1  2.23%
5. COCCCNCc1c(C(=O)O)n(Cc2ccccc2F)c2cc(OC)ccc12  1.64%
6. Cc1ccc(-c2noc(CNC(=O)c3cccc4ccccc34)n2)cc1  1.49%
7. COCCOC(=O)C1=C(C)Nc2ccccc2S1  1.48%
8. Cc1cc(Cl)ccc1OCc1nc(-c2ccccc2)no1  1.48%
9. CCOC(=O)c1oc2ccc(Br)cc2c1C  1.27%
10. COc1ccc(C(=O)N2CCC(C(N)=O)CC2)cc1OC  1.14%
11. Cc1ccc(-c2noc(CNC(=O)c3cc(C)ccc3C)n2)cc1  0.749%
12. O=C(Cc1cccs1)NCCS(=O)(=O)N1CCN(CCc2ccccc2)CC1  0.729%
13. CCOC(=O)N1CCc2c(sc(NC(=O)CCSc3ccccc3)c2C#N)C1  0.685%
14. Cc1cc(N2CCCC2)nc(N2CCN(C(=O)c3ccccc3Cl)CC2)n1  0.558%
15. O=C(Cn1cnc2c(cnn2-c2ccc(F)cc2)c1=O)NCCc1ccccc1  0.508%
16. CC(C)c1nc(CNC(=O)Cn2nnnc2CN2C[C@@H](C)O[C@@H](C)C2)cs1  0.432%
17. Cc1ccc2[nH]c3c(=O)n(CC(=O)NCCC4=CCCCC4)cnc3c2c1  0.423%
18. CCCCN(C)Cc1cc(Br)ccc1OC  0.319%
19. CC1=C(C(=O)OCC2CCCO2)C(c2ccccc2F)C2=C(CCCC2=O)N1 (centres undefined)  0.289%
20. CC1CCC(NS(=O)(=O)c2ccc3c(c2)oc(=O)n3C)CC1 (centres undefined)  0.208%
21. CCC(C)C(=O)N1CCc2c(C(=O)NCc3ccsc3)c(OC)cc(=O)n2CC1 (centres undefined)  0.148%
22. CCN(CC)CCNS(=O)(=O)c1ccc(Br)c(C)c1  0.131%
23. CNC(=O)CSc1nc2c(c(=O)n(C)c(=O)n2C)n1Cc1ccc(F)cc1  0.114%
24. CCOc1ccc(NC(=O)COc2ccc(C)cc2C)cc1  0.102%
25. COC(=O)c1ccc(-c2cnc3ccc(NCCCO)nn23)cc1  0.0841%
26. COc1ccccc1C(=O)N/C(=C/c1ccc2c(c1)OCO2)C(=O)N1CCCCC1  0.0614%
27. COc1cc(-c2cc(-c3ccccc3)nc3sc(C(=O)O)c(N)c23)cc(OC)c1OC  0.0436%
28. CC(C)CC(NS(=O)(=O)c1ccc2c(c1)oc(=O)n2C)C(=O)N1CCC(C)CC1 (centres undefined)  -0.109%
29. CCc1nc2sc3c(c2c2nnc(SCC(=O)NCc4ccco4)n12)CCCC3  -0.144%
30. CN(C)CCNC(=O)C(=O)NCC1OCCCN1S(=O)(=O)c1ccc(F)cc1 (centres undefined)  -0.149%
31. O=C(CSc1ccc(F)cc1)Nc1nccs1  -0.169%
32. Cc1cc(NC(=O)CSc2nc(=O)cc(N)n2-c2ccc(F)cc2)no1  -0.189%
33. CC(=O)N1CCc2c(sc(NC(=O)CCS(=O)(=O)c3ccccc3)c2C#N)C1  -0.234%
34. NC(=O)c1ccc(NC(=O)CSc2nc(N)c(NC(=O)c3ccccc3)c(=O)[nH]2)cc1  -0.254%
35. CCOc1ccc(NC(=O)COc2cc(C)c(Cl)c(C)c2)cc1  -0.356%
36. O=C1CC(N2CCN(Cc3ccccc3)CC2)C(=O)N1c1ccccc1F (centres undefined)  -0.408%
37. CCn1c(SCC(=O)O)nc2sc3c(c2c1=O)CC(C)(C)OC3  -0.501%
38. Cc1c(C(=O)Nc2nnc(C3CC3)s2)oc2ccc(Br)cc12  -0.544%
39. Cc1ccc(CNC(=O)CCC2CCCN(C(=O)c3cccc(-c4ccco4)c3)C2)o1 (centres undefined)  -0.6%
40. O=C(NC(c1ccccc1)C(C(=O)c1ccccc1)C(=O)c1ccccc1)OCCc1ccccc1 (centres undefined)  -0.699%
41. NC(=O)C1CCN(C(=O)c2ccc(C(F)(F)F)cc2)CC1  -0.735%
42. CN(C)S(=O)(=O)Nc1ccc(N2CCC(NCc3cc4ccccc4[nH]3)CC2)cc1  -0.741%
43. COC(=O)CSc1nc2sc3c(c2c(=O)n1C1CCCCC1)CC(C)(C)OC3  -0.897%
44. COc1ccc(CNC(=O)CSc2nnnn2C2CCCCC2)cc1  -1.28%
45. O=C(O)CN1C(=O)CC(N2C(=O)/C(=C/c3ccc(F)cc3)SC2=S)C1=O (centres undefined)  -1.59%
46. COc1ccc(C(=O)C2CCN(CC(N)=O)CC2)cc1  -1.68%
47. Cn1cnnc1Sc1nc2c(c(=O)n(C)c(=O)n2C)n1Cc1ccc(F)cc1  -1.79%
48. COc1cccc(OC(=O)c2ccc(F)cc2[N+](=O)[O-])c1  -5.87%

In the case of `COC(=O)c1oc2ccc(Br)cc2c1NC(C)=O`, the activation is reported as 6.57% (active).
In the case of `CC(C)N1CCc2c(sc(NC(=O)Cc3ccccc3)c2C#N)C1`, the activation is reported as 4.91% (active).
`CC1CCN(C(=O)C(NS(=O)(=O)c2ccc3c(c2)oc(=O)n3C)C(C)C)CC1` (centres undefined) was tested, and the activation was 7.77% (active).
For `O=C(CCn1cnc2c(cnn2-c2ccc(F)cc2)c1=O)NCCC1=CCCCC1`, the activation was 7.05% (active).
For `Cc1ccccc1C(=O)NCc1nc(-c2ccc(Cl)cc2)no1`, the activation was 6.7% (active).
`Cn1c(=O)c2c(nc(SCC(=O)O)n2Cc2ccc(F)cc2)n(C)c1=O` was tested, and the activation was 8.98% (active).
In the case of `COc1ccccc1C(=O)N/C(=C\c1ccc2c(c1)OCO2)C(N)=O`, the activation is reported as 6.4% (active).
For `C=C(C)CSc1nc2sc3c(c2c(=O)n1-c1ccc(OC)cc1)CC(C)(C)OC3`, the activation was 5.02% (active).
In the case of `CCOc1ccc(NC(=O)COc2cccc(C)c2C)cc1`, the activation is reported as 5.81% (active).
With `NC(=O)C1CCN(C(=O)c2ccc(-c3ccccc3)cc2)CC1` the activation was 5.25% (active).
In the case of `Nc1cc(=O)nc(SCC(=O)Nc2nccs2)n1-c1ccc(F)cc1`, the activation is reported as 5.12% (active).
